Source: the supplement of paper PMC10849652
Of roughly 8,800 targets only a part is listed; those with a hit were picked by preference. About 0.5% of all pairs of compound and target were hits.

Experiments:
Test in all cases: log2 fold change, soluble protein after heating vs DMSO (PISA); higher = thermal stabilisation; K562 lysate, 10 uM; active = over 0.2 and 3.5 SD of the protein, either way, in both replicates (recomputed)
[1] = compound: C1=CC=C(C=C1)[C@H](COC2=CC3=C(C=C2)NC(=O)N3)NC(=O)C4=CC=CN(C4=O)CC5=CC(=C(C=C5)F)F
Method in brief: (§1)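 Soluble protein was defined as the supernatant remaining after 21,000xg for 90 min, following pooling of heated aliquots and adjustment to 0.5% NP-40 at 4°C. Before that, crude K562 extract at 1 mg/mL protein in PBS pH 7.4 with 1 mM MgCl2 was treated with 10 μM compound for 30 min and heated for 3 min across 48°C-58°C. Quantification used TMTpro 16plex LC-MS/MS with channel sums equalised, and values are log-two fold changes in thermal stability relative to solvent controls from duplicates.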

[2] = compound: CC1=C(SC2=C1C(=N[C@H](C3=NN=C(N32)C)CC(=O)N)C4=CC=C(C=C4)Cl)C
Method in brief: as §1

[3] = compound: CC1=C2C(=CC=C1)N=C(N(C2=O)C3=CC=CC=C3C)CN4C=NC5=C(N=CN=C54)N
Method in brief: as §1

[4] = compound: Cc1sc2c(c1C)C(c1ccc(Cl)cc1)=N[C@@H](CC(=O)OC(C)(C)C)c1nnc(C)n1-2
Method in brief: as §1

[5] = compound: c1ccc([C@@H]2C[C@H]2NC2CCNCC2)cc1
Method in brief: as §1

Measured: log2 fold change

KRR1 (UniProt Q13601)
Chain of UniProt Q13601 (Q13601 whole entry, looked up): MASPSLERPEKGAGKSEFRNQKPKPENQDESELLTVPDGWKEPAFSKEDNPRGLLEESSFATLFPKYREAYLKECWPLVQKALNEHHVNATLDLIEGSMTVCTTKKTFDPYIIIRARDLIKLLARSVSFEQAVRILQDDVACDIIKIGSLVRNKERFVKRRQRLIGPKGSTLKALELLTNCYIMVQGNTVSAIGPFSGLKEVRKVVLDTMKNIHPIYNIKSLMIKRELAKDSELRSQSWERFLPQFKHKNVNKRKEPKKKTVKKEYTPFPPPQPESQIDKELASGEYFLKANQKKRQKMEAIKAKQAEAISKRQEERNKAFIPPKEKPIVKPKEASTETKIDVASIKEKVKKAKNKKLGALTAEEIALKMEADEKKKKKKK
inactive: [1] 0.019 | [2] -0.017 | [3] 0.005 | [4] 0.062 | [5] 0.035

MFF isoform 2 (UniProt Q9GZY8)
Chain of UniProt Q9GZY8 (Q9GZY8 whole entry, looked up): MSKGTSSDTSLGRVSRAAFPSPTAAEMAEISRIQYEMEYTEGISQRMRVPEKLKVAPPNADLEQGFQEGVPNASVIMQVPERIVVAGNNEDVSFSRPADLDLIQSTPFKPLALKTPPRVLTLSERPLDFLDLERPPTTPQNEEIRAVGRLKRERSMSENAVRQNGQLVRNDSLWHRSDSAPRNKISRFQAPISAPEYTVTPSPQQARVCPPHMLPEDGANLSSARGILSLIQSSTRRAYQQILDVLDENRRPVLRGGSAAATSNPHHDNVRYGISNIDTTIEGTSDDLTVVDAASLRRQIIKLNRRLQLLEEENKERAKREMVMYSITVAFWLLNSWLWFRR
inactive: [1] 0.044 | [2] -0.029 | [3] -0.009 | [4] -0.049 | [5] -0.125

MARK3 (UniProt P27448)
Chain of UniProt P27448 (P27448 whole entry, looked up): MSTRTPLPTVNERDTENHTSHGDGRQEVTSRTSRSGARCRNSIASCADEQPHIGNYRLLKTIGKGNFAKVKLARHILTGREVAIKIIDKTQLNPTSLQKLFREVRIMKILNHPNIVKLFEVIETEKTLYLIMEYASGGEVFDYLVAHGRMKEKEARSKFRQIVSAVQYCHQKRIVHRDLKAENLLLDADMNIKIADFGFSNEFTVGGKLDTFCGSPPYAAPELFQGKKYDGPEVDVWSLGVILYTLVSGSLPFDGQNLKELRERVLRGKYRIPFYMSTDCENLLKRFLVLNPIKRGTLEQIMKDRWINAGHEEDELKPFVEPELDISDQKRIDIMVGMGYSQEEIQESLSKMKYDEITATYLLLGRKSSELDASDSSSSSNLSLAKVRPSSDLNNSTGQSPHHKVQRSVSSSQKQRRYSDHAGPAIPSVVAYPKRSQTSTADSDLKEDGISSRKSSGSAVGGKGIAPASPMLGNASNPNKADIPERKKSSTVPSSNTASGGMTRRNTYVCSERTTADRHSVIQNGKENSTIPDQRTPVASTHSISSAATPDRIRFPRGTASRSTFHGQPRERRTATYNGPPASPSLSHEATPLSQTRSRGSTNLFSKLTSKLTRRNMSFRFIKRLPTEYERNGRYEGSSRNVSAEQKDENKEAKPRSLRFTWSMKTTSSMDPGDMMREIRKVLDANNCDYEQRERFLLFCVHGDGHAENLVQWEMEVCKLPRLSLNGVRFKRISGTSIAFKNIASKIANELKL
inactive: [1] 0.02 | [2] 0.069 | [3] 0.118 | [4] -0.06 | [5] 0.053

MAP2K7 isoform 4 (UniProt O14733)
Chain of UniProt O14733 (O14733 whole entry, looked up): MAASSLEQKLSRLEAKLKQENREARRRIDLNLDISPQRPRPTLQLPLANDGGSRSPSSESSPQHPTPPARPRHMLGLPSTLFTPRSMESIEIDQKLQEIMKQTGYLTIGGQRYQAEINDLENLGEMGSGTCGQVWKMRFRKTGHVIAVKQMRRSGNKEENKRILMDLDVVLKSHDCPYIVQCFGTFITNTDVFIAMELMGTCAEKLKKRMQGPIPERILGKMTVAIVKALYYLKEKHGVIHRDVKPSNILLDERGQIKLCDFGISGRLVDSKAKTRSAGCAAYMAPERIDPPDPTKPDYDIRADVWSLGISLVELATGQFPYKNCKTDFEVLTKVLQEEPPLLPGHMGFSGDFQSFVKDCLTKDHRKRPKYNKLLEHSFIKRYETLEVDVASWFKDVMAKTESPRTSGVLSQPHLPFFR
inactive: [1] -0.072 | [2] -0.261 | [3] -0.038 | [4] 0.066 | [5] 0.079

MBD2 (UniProt Q9UBB5)
inactive: [1] 0.042 | [2] 0.008 | [3] -0.028 | [4] 0.065 | [5] 0.027

KIF21A isoform 5 (UniProt Q7Z4S6)
inactive: [1] -0.023 | [2] 0.024 | [3] -0.003 | [4] 0.009 | [5] 0.118

MAST4 (UniProt O15021)
inactive: [1] 0.007 | [2] -0.019 | [3] -0.037 | [4] 0.023 | [5] 0

MITD1 (UniProt Q8WV92)
Chain of UniProt Q8WV92 (Q8WV92 whole entry, looked up): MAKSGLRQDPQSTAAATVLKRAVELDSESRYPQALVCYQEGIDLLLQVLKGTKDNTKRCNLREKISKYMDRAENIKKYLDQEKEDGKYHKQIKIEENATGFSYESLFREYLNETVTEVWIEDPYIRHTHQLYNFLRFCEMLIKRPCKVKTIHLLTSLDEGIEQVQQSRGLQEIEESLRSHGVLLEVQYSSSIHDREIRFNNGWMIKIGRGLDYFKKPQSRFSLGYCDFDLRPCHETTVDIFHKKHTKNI
inactive: [1] -0.036 | [2] -0.038 | [3] -0.015 | [4] -0.026 | [5] 0.117

LBR (UniProt Q14739)
inactive: [1] -0.018 | [2] 0.045 | [3] 0.04 | [4] 0.007 | [5] 0.117

L3HYPDH (UniProt Q96EM0)
Chain of UniProt Q96EM0 (Q96EM0 whole entry, looked up): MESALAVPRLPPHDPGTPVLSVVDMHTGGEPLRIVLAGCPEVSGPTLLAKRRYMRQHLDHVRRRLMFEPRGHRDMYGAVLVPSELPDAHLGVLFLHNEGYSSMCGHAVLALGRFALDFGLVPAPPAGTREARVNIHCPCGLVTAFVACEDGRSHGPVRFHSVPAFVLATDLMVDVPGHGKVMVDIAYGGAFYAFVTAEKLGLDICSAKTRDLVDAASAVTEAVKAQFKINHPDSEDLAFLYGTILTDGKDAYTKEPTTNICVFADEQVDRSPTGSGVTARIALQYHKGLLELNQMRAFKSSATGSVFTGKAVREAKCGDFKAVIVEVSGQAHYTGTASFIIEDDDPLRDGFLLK
inactive: [1] -0.022 | [2] 0.042 | [3] 0.003 | [4] -0.014 | [5] 0.01

MOCS3 (UniProt O95396)
Chain of UniProt O95396 (O95396 whole entry, looked up): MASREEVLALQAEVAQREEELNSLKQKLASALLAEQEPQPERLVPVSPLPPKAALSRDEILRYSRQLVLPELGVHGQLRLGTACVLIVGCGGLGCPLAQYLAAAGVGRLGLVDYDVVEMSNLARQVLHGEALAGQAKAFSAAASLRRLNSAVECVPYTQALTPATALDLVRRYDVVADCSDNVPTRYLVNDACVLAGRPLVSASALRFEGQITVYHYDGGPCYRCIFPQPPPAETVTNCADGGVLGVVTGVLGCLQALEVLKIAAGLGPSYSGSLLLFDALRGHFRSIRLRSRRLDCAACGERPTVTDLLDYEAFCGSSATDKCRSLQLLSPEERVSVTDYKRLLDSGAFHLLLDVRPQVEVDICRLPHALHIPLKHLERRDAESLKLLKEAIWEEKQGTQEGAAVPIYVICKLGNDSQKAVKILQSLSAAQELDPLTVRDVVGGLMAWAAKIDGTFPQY
inactive: [1] -0.056 | [2] -0.019 | [3] 0.278 | [4] 0.025 | [5] -0.176

MRPL10 isoform 2 (UniProt Q7Z7H8)
inactive: [1] -0.053 | [2] 0.097 | [3] 0.023 | [4] -0.026 | [5] 0.016

KLC1 isoform 6 (UniProt Q07866)
inactive: [1] 0.001 | [2] 0.014 | [3] 0.027 | [4] 0.001 | [5] 0.033

MIF4GD isoform 3 (UniProt A9UHW6)
inactive: [1] -0.046 | [2] -0.033 | [3] 0.005 | [4] -0.051 | [5] -0.029

LYN (UniProt P07948)
inactive: [1] -0.063 | [2] -0.103 | [3] -0.091 | [4] -0.032 | [5] 0.011

LRRC7 (UniProt Q96NW7)
Chain of UniProt Q96NW7 (Q96NW7 whole entry, looked up): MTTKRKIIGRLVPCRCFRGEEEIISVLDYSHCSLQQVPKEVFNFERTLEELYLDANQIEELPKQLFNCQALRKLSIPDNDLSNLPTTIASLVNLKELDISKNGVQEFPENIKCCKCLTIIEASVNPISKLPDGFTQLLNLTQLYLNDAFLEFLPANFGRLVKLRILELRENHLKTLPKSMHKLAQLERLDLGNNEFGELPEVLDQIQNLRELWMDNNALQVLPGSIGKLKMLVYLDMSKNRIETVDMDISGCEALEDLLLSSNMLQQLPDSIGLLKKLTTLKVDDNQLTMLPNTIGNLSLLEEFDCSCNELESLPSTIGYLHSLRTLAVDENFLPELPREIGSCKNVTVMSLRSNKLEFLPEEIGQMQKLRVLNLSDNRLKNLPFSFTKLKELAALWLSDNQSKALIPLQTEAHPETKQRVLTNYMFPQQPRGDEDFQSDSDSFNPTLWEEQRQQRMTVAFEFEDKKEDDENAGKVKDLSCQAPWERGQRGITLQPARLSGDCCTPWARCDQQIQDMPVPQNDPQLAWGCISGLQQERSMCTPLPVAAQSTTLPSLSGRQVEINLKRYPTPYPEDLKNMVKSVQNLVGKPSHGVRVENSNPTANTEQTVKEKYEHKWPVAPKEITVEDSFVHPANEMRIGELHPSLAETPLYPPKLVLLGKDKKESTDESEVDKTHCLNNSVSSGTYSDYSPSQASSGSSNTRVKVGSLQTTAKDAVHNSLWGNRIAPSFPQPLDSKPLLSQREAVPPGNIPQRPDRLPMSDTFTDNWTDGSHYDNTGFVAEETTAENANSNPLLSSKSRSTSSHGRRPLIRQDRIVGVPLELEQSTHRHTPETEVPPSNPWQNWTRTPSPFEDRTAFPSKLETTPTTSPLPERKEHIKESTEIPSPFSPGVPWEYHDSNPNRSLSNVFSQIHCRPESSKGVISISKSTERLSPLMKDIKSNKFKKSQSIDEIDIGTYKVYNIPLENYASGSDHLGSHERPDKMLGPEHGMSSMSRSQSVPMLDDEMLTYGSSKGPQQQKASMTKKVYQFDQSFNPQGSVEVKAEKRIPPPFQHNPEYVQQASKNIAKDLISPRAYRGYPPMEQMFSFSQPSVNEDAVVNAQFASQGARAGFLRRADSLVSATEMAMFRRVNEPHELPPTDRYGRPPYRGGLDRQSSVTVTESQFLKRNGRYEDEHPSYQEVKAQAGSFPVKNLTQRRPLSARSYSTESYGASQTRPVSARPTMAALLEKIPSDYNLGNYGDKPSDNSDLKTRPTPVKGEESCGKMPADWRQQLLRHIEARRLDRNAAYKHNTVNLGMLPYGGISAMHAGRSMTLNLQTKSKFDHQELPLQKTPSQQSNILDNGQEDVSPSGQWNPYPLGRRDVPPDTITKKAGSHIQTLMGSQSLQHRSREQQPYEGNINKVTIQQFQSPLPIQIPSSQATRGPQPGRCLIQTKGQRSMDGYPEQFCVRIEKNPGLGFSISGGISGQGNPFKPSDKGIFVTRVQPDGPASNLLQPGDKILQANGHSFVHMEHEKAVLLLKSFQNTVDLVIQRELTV
inactive: [1] -0.001 | [2] -0.047 | [3] -0.309 | [4] 0 | [5] -0.001

MARK2 (UniProt E9PC69)
inactive: [1] 0.003 | [2] -0.004 | [3] 0.071 | [4] -0.043 | [5] 0.035

KMT2A isoform 3 (UniProt Q03164)
inactive: [1] 0.043 | [2] 0.09 | [3] -0.009 | [4] -0.025 | [5] 0.016

KNOP1 (UniProt Q1ED39)
Chain of UniProt Q1ED39 (Q1ED39 whole entry, looked up): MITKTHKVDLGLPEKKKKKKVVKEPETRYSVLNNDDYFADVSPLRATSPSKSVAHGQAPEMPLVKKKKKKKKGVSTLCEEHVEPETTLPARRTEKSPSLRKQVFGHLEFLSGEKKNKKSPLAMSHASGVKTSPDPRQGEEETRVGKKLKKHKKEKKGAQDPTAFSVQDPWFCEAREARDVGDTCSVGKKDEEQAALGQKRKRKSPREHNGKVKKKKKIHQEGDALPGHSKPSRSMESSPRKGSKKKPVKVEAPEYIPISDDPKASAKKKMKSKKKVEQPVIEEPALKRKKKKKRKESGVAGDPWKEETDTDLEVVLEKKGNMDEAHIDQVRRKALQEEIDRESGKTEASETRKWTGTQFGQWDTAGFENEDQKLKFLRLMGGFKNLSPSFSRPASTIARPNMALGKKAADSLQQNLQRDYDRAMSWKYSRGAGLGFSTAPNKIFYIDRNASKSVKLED
inactive: [1] 0.078 | [2] 0.029 | [3] 0.177 | [4] -0.162 | [5] 0.032

MED17 (UniProt Q9NVC6)
inactive: [1] 0.009 | [2] 0.021 | [3] 0.016 | [4] 0.021 | [5] 0.02

KLC4 isoform 3 (UniProt Q9NSK0)
inactive: [1] 0.011 | [2] 0.004 | [3] -0.003 | [4] 0.01 | [5] 0.014

LPIN1 isoform 7 (UniProt Q14693)
inactive: [1] 0.053 | [2] -0.003 | [3] -0.053 | [4] 0.029 | [5] 0.194

MAD2L2 (UniProt Q9UI95)
inactive: [1] -0.032 | [2] -0.006 | [3] -0.018 | [4] -0.085 | [5] 0.096

LLGL1 (UniProt Q15334)
inactive: [1] 0.038 | [2] 0.052 | [3] 0.024 | [4] -0.056 | [5] 0.074
